The values that follow come from PubChem BioAssay AID743279 (National Center for Advancing Translational Sciences (NCATS), 2014).

SMILES strings stand for the structures. The campaign covered roughly 360,000 compounds. About 17,000 (4.7%) were called active. Another 5% or so got no clear call; they are omitted. The sample as a whole holds a higher share of actives than the screen did. A number with no mark means an inactive call. No stated cut-off is given here; in the data, active means activity change below about -50%; inconclusive means mostly about -30% to -49%; inactive means weaker than that.
On the % scale 0 is the no-effect control and ±100 the full control effect.

The experiment in a line: qHTS for Inhibitors of Inflammasome Signaling: IL-1-beta AlphaLISA Primary Screen. To be noted: THP-1 LPS/ATP IL-1B secretion, 16 h; at 57.5 µM, hits give low values. In short, it runs like this: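 THP-1 cells pretreated 1 hr with compounds (up to 57.5 uM final), then stimulated with LPS (250 ng/mL final) plus ATP (1.25 mM final); secreted IL-1B measured by AlphaLISA after 16 hr, decreased signal indicating inhibition.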
Background: Quantitative high-throughput screening tests each substance at several concentrations.
In the case of `Cc1cc2c(C)nc(N/N=C/c3ccccc3)nc2o1`, the activity change was -78.8% (active).

As for `CCN(c1ccccc1)S(=O)(=O)c1cc(C(=O)NCc2ccccn2)ccc1C`, the activity change is -10.4%.

Consider `O=S(=O)(Cc1cc(Cl)nc(-c2cccnc2)n1)c1ccccc1`, for which the activity change is -98.6% (active).

Take `O=C1c2cccnc2C(=O)N1Cc1cccs1`: the activity change was 21.3%.

Regarding `Cc1ccc(OCC(=O)Nc2ccc(N3CCN(C(=O)c4ccco4)CC3)cc2)c(C)c1`, the activity change was -61.6% (active).

With `Nc1ccccc1Sc1cc(Cl)nnc1Cl`, the activity change is 4.28%.

For `Cn1ncc(Br)c1C(=O)NC1CCCC1`, the activity change is -17.3%.

On to `CCN(CC)C(=O)N(CC)Cc1ccccc1`, for which the activity change is 3.47%.

Regarding `N#Cc1cccc(NC(=O)c2cc(C3CCCCN3C(=O)CCc3ccccc3)on2)c1` (centres undefined), the activity change is -18%.

Take `COc1ccc(-c2nn(-c3ccccc3)cc2/C=C\C(=O)N2CCOCC2)cc1[N+](=O)[O-]`: the activity change is -9.66%.

Turning to `O=C(NCc1ccccc1)C1c2ccccc2OCC(=O)N1CCCN1CCOCC1` (centres undefined), the activity change is 89.8%.

Consider `Cc1ccc2nc(SCC(=O)N3CC(C)OC(C)C3)nc(=O)n2c1` (centres undefined), for which the activity change is 13.3%.

Take `CC(C)(C)OC(=O)NCCCCCNC(=O)c1[nH]cnc1C(=O)Nc1nccs1`: the activity change was -8.09%.

Regarding `Cc1ccc(CN2CCC(n3nccc3NC(=O)CCCc3ccccc3)CC2)o1`, the activity change was 0%.

As to `O=C(Oc1cccc(C(=S)N2CCOCC2)c1)c1cccc(Cl)c1`, the activity change was -5.21%.

Take `CN(C(=O)c1cccc(NC(=O)Cc2cccc(NC(=O)C3CCCN(C(=O)C4CC4)C3)c2)c1)C1CCC1` (centres undefined): the activity change was 0%.

As to `O=[N+]([O-])c1ccccc1S(=O)(=O)Nc1cccc2cccnc12`, the activity change was -99.8% (active).

`COc1ccc(NC(=O)CCCOc2ccc(C(C)=O)cc2)cc1S(=O)(=O)N1CCCCC1`: the activity change was 5.4%.

For the compound `COC(=O)[C@@]1(Cc2ccc(OC)cc2)[C@H]2c3cc(C(=O)N4CCCC4)n(Cc4ccc(OC(F)(F)F)cc4)c3C[C@H]2CN1C(=O)c1ccccc1`, the activity change is 0%.

For the compound `CC(=O)OCCN(CCCn1c(-c2ccncc2)nc2ccccc21)c1nc(-c2ccc(C)cc2)cs1`, the activity change is 14.2%.

On to `COC(=O)c1ccc(CN2C(=O)C(Cc3ccccc3)ON=C2c2ncccc2C)o1` (centres undefined), for which the activity change was 0%.

`COc1cc2c(cc1OC)C(C)N(S(=O)(=O)c1cnc(Cl)c(Cl)c1)CC2` (centres undefined): the activity change was -97.4% (active).

Consider `CC(=O)c1cccc(NC(=S)N2CCCC2)c1`, for which the activity change was 24.4%.

With `CNC(=S)N/N=C/c1cn(Cc2ccc(C)cc2)c2ccccc12`, the activity change was -7.55%.

For `Cc1[nH]c2ccccc2c1C(=O)CSCC(=O)O`, the activity change was 10.6%.

Take `COc1ccccc1CC1(C)C(=O)Nc2ccc(OC(F)(F)F)cc21` (centres undefined): the activity change is 4.75%.

Consider `COc1ccc(/C=C2/C(=O)OCc3cc(OC)c(OC)cc32)c(OC)c1`, for which the activity change is -74.3% (active).

For the compound `O=C(Nc1ccc2c(c1)OCCO2)C1c2ccccc2OCC(=O)N1Cc1ccccn1` (centres undefined), the activity change was 18.3%.

Turning to `CC(=O)N(O)CCCCCNC(=O)CCC(=O)N(O)CCCCCNC(=O)CCC(=O)N(O)CCCCCNC(=O)CCC(=O)O`, the activity change is 21.7%.

On to `COc1ccc(C(=O)CN2C(=O)NC3(CCc4ccccc43)C2=O)c(OC)c1` (centres undefined), for which the activity change was -22.2%.

Regarding `Nc1cccc(-c2cc(-c3ccccc3)nc(-c3cccc(N)c3)n2)c1`, the activity change was -9.31%.

`O=C(N/N=C\c1cc2c(cc1Cl)OCO2)c1ccc(Br)s1`: the activity change is 7.39%.

With `Nc1nc2c(Br)ccc(Br)c2cc1C(=O)NCCc1ccccc1`, the activity change was 0%.

For the compound `COc1cc(/C=C/C2=CC(C)(C)NC(=S)N2)cc(OC)c1OC`, the activity change was -71.3% (active).

Turning to `Cc1csc(NC(=O)C2=COCCO2)n1`, the activity change is -3.32%.

Turning to `O=C(C1=C[C@H](C2CC2)C[C@H](OCc2ccc(CO)cc2)O1)N1CCN(Cc2ccccc2)CC1`, the activity change was -22.6%.

Take `CCc1nc2c(OCC(=O)C(C)(C)C)cccn2c1N(C)C(=O)c1ccccc1F`: the activity change is 32.1%.

On to `NS(=O)(=O)c1ccc(CNC(=O)c2cnccn2)cc1`, for which the activity change was 2.67%.

Turning to `O=C(O)c1ccc(NC(=O)c2cn(-c3ccccc3)nc2-c2ccc(Cl)cc2)cc1`, the activity change was -53.3% (active).

For `CNc1nc(=O)n(C2CCCO2)cc1C` (centres undefined), the activity change is -1.08%.

Consider `CC1(C)C(=O)Nc2ccccc2N1C(=O)COC(=O)Cn1cnc2ccccc2c1=O`, for which the activity change was 7.25%.

As to `Cc1cc(C)c(NC(=O)C[N+](C)(C)CC(O)COc2cccc3ccccc23)c(C)c1` (centres undefined), the activity change is -86% (active).

With `CC(=O)Nc1cncc(-c2ccccc2CO)n1`, the activity change is 5.55%.

As for `COc1ccc(-c2csc(C(O)c3cccc(Cl)c3)n2)cn1` (centres undefined), the activity change was -7.83%.

Take `CC1=C(C(=O)N(C(C)C)C(C)C)CC(CC(=O)NCCCCc2ccccc2)C(=O)N1CCC1=CCCCC1` (centres undefined): the activity change is -59% (active).

As for `O=C1C[C@@H]2c3c(cccc3CN1Cc1ccccc1)C[C@@H](O)[C@H]2O`, the activity change was 16.3%.

For `CCCNC(=O)C[C@@H]1CC[C@@H]2[C@H](COC[C@H](O)CN2C(=O)c2cc(Cl)cc(Cl)c2)O1`, the activity change is 35%.

On to `CCOC(=O)C(Cc1ccc(N)cc1)N1C(=O)c2ccccc2C1=O` (centres undefined), for which the activity change was 12.1%.

For the compound `CCOC(=O)C(C)n1cnc2scc(-c3ccc(C)c(C)c3)c2c1=O` (centres undefined), the activity change is -7.25%.

As for `O=[N+]([O-])c1ncc(Br)cc1Nc1ccccc1`, the activity change is -71.2% (active).

Regarding `Cc1ccc(COc2ccc(/C=N/NC(=O)CN3CCCCC3)cc2)cc1`, the activity change was -51.4% (active).

As to `CC1Cc2ccccc2N1S(=O)(=O)c1cccc(C(=O)NCC(c2ccco2)N2CCCC2)c1` (centres undefined), the activity change was -6.87%.

For `CC(=O)Nc1ccc(-c2ccnc3c2CC(C(=O)NC(C)C)O3)cc1` (centres undefined), the activity change was -17%.

Take `CCN(CC)S(=O)(=O)c1ccc(N2CCOCC2)c(NC(=O)c2ccc(=O)n(C)n2)c1`: the activity change is 8.34%.

Turning to `Cc1cc(C)cc(OCC(=O)O/N=C(\N)Cc2ccc([N+](=O)[O-])cc2)c1`, the activity change is -24.7%.

Consider `O=c1[nH]c(NCCO)nnc1Cc1ccc(Cl)cc1`, for which the activity change was -0.873%.

Consider `CCN(C[C@H]1N[C@@](Cc2ccccc2)(C(=O)OC)[C@H]2C(=O)N(Cc3ccccc3)C(=O)[C@@H]12)C(=O)c1ccc(C)cc1`, for which the activity change is -54.1% (active).

Take `COc1cc(/C=C2/C(=O)NN(c3cccc(Cl)c3)C2=O)cc(Br)c1O`: the activity change is -15.3%.

Consider `Fc1cccc(Cc2c(-c3cccc(Cl)c3)nc3ccc(Br)cn23)c1`, for which the activity change was 88.1%.
